In ChEMBL document CHEMBL3988442, “University of Dundee, Small-Polar-MMV Screening Library” (2021):

Experiments:
[1] = biological target: T1, Aspartate--tRNA(Asp/Asn) ligase (Mycobacterium tuberculosis (strain ATCC 25618 / H37Rv)) (UniProt P9WFW3); assay: Assay for Asp RNA synthetase-1 from Mycobacterium tuberculosis; format: functional; set-up: scale not given: direction of the effect not stated beside the values; settings: 30 µM; further: in the data most compounds retested in dose-response had high values
T1 sequence (whole entry): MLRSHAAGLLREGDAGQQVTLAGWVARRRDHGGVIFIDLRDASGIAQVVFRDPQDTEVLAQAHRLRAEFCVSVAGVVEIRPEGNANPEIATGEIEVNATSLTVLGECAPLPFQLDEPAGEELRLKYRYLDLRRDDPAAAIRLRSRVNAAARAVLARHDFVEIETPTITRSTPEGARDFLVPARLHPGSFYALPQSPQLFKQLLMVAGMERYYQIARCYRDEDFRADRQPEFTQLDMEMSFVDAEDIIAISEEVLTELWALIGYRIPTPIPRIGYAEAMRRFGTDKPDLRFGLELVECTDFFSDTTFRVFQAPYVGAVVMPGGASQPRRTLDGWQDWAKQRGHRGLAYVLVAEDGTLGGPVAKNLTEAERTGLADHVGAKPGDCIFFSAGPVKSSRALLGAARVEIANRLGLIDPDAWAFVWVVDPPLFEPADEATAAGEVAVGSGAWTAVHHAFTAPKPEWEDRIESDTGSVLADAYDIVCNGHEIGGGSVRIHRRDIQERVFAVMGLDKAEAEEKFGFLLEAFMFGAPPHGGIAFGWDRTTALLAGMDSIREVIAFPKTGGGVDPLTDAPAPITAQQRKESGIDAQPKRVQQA

[2] = biological target: Shiga toxin 2 (Escherichia coli O157:H7) (UniProt P09385+P09386); assay: E. coli 0.157:H7 Shiga Toxin SOP - stx2 screening assay; format: functional; set-up: scale not given: direction of the effect not stated beside the values; settings: 30 µM

| Compound | Percent Effect [1] | Percent Effect [2] |
| --- | --- | --- |
| Cc1nc(N2CCCC2)nc2c1CCN(C(=O)CC1CC1)CC2 | -1.6% | -20.8% |
| CCS(=O)(=O)c1ccccc1N1CCC(NC(=O)NC2CCCC2)CC1 | -3% | 7.11% |
| CCc1noc(C(C)N2CCN(c3ccc(C#N)cc3F)CC2)n1 (centres undefined) | 1.23% | 8.4% |
| COc1cccc(OCC2CCCN(C(C)=O)C2)c1 (centres undefined) | 3.99% | -11% |
| Cc1nc2ccnn2c(C)c1CCC(=O)N1CCC(C(N)=O)CC1 | 0% | 13.3% |
| CC(C)c1nc(C2CCCN2Cc2ccccc2C#N)no1 (centres undefined) | -6.4% | -29.9% |
| CNC(=O)[C@H]1C[C@@H]2CN(S(=O)(=O)c3ccccc3)C[C@@H]2N1C(C)=O | 2.08% | -6.09% |
| N#Cc1ccc(OCCN2CCc3c(ncn3C3CC3)C2)cc1 | 1.24% | -40.3% |
| CCN(CC)C(=O)c1ccn(COc2ccccc2)n1 | -2.64% | 4.36% |
| O=C(c1ccccn1)N1C[C@@H]2CC[C@H](C1)N(C(=O)CCc1ccsc1)C2 | 0.446% | -55.7% |
| Cc1[nH]nc(CCC(=O)N2CCCC(OCc3cccnc3)C2)c1C (centres undefined) | -6.25% | 20% |
| Cc1cc(C(=O)N2CCCC2c2nnc3n2CCCCC3)no1 (centres undefined) | -2.81% | -2.64% |
| Cc1cnc2n(c1=O)CC(C(=O)Nc1cccc3cccnc13)CS2 (centres undefined) | 16.3% | 23.5% |
| O=C(C1CCOC1)N1CCc2ncc(CNc3ccccn3)n2CC1 (centres undefined) | -0.229% | -21.5% |
| Cc1cccnc1CN1CCC(c2nnc(Cn3cccn3)n2C)CC1 | -1.2% | -18.5% |
| O=C1c2cnc(N3CCOCC3)nc2CN1c1ccc2c(c1)OCO2 | 7.52% | -25.1% |
| Cc1cn2c(n1)CCC(NC(=O)c1cnc(C)nc1C(C)C)C2 (centres undefined) | 2.91% | 20.9% |
